Consider 19 compounds from PubChem BioAssay (Tox21).

A short description of experiment [1]: qHTS assay to identify small molecule agonists of the hypoxia (HIF-1) signaling pathway - cell viability counter screen (AID 1224844; calls by dose curve; note: nearly all actives have a fitted effect of over 50% in size; note: potency is the fitted concentration of half-maximal effect). In short, it runs like this: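 CellTiter-Glo luminescence read-out, 30 min RT, taken in the same wells as the beta-lactamase HRE reporter assay; HRE-bla ME-180 cells, 0.5% dialyzed FBS, 17 hr compound treatment at 37C, 5% CO2.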
(In general: qHTS replaces the single test concentration by a dilution series.)

Experiment [2] can be described thus: qHTS assay to identify small molecule agonists of the estrogen related receptor (ERR) signaling pathway from Tox21 library (AID 1224849; calls by dose curve; note: nearly all actives have a fitted effect of over 15% in size). The conditions noted are these: ERR reporter cell line, ONE-Glo luciferase, 18 h. In a few lines: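 Luminescence readout (ONE-Glo, 30 min RT) after 18 h compound exposure at 37 C of NTP-supplied ERR reporter cells; cells were plated 6 h before compound addition by pin tool.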

The nature of experiment [3]: qHTS RealTime-Glo MT Cell Viability Assay in HepG2 cells - 24 hour (AID 1224867). Note: nearly all actives have a fitted effect of over 50% in size. Note: potency is the fitted concentration of half-maximal effect. In short, it runs like this: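 Tox21 10K library screened in qHTS format on HepG2 cells carrying RealTime-Glo reagents. Compounds were added after a 5 h preincubation, and the luminescent signal from continuous culture was measured repeatedly during 40 h treatment.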
Experiment [4] can be described thus: qHTS RealTime-Glo MT Cell Viability Assay in HEK293 cells - 32 hour (AID 1224868). Note: nearly all actives have a fitted effect of over 50% in size. Note: potency is the fitted concentration of half-maximal effect. In a few lines:
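Luminescence generated by NanoLuc from substrate produced by living HEK293 cells served as the viability signal. Each value reflects the reading at its stated time point during continuous 40 h compound exposure at 37 C.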

Experiment [5] in a line: A CellTox Green Cytotoxicity Assay to monitor cytotoxicity in HEK293 cells - 0 hour (AID 1224869). Note: nearly all actives have a fitted effect of over 50% in size. Note: potency is the fitted concentration of half-maximal effect. In a few lines: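 Read-out: fluorescence of a cell-impermeant cyanine dye staining DNA of dead cells, proportional to cytotoxicity. HEK293, 600 cells/well with reagent, compound (23 nL DMSO) added after 5 h; reads at 0, 8, 16, 24, 32, 40 h.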
The nature of experiment [6]: qHTS RealTime-Glo MT Cell Viability Assay in HepG2 cells - 40 hour (AID 1224870). Note: nearly all actives have a fitted effect of over 50% in size. Note: potency is the fitted concentration of half-maximal effect. In short, it runs like this:
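Real-time viability: cells seeded at 600 per well together with NanoLuc and cell-permeant prosubstrate, compounds added after 5 h incubation. Luminescence tracked at 0, 8, 16, 24, 32 and 40 h of exposure.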

A short description of experiment [7]: qHTS assay to identify small molecule agonists of the hypoxia (HIF-1) signaling pathway (AID 1224846; active = well fitted activation curve with a large enough effect in the signal ratio in the repeat runs, not every such curve was filed as active; the % refers to the signal ratio). In a few lines: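 Beta-lactamase FRET read-out (CCF4-AM substrate) from ME-180 cells carrying an HRE-driven bla reporter, after 17 hrs compound exposure at 37C/5% CO2. Cells were seeded at 2,000 per well in 0.5% dialyzed FBS medium and preincubated 5 hrs.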

A short description of experiment [8]: qHTS assay to identify small molecule agonists of H2AX - cell viability counter screen (AID 1224847; calls by dose curve; note: nearly all actives have a fitted effect of over 30% in size; note: potency is the fitted concentration of half-maximal effect). In a few lines:
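Viability of CHO-K1 (wild type) cells after 3 hr compound exposure was measured by CellTiter-Glo luminescence.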

The nature of experiment [9]: qHTS assay to identify small molecule agonists of H2AX (AID 1224845; active = well fitted activation curve with a large enough effect in the signal ratio in the repeat runs, not every such curve was filed as active; the % refers to the signal ratio). In short, it runs like this: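 Phospho-H2AX Ser139 measured by HTRF (ex 320 nm; em 665 and 620 nm) after 24 hr antibody incubation. Compounds, 15 concentrations, 0.76% DMSO, were applied to CHO-K1 cells for 3hr at 37C before lysis.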

Structures are written as SMILES. “And” between values parts separate entries of the source, which are not always exact repeats. Identical values can stand only once. Records with an inconclusive call do not appear. Some structures have more than one record in an assay (separate samples or runs), and their calls can disagree. The source made the active and inactive calls. Unless noted, calls come from the whole dose curve; as a rule, active = well fitted curve in the direction sought with a large enough effect in the repeat runs; inconclusive = weak or mixed curves; inactive = no such curve, though single readings can be large; an effect the other way counts as inactive or inconclusive.
% is set by controls: 0 for no effect and ±100 for the full control effect.

`C=CC(=O)OCC(CC)(COC(=O)C=C)COC(=O)C=C`: the Potency is 20 µM (active) and 12.3 µM (active) in experiment [1]; 25.2 µM (active) and 12.3 µM (active) in experiment [3]; 3.56 µM (active) and 11 µM (active) in experiment [4]; 35.6 µM (active) and 12.3 µM (active) in experiment [6]. Besides, the activity change, positive = activation in [2] (at 92.4 µM (top of the series)) was -82.1% (inactive) and -76.4% (inactive). Further, in experiment [5], the Potency entry was “inactive”.

Take `CC(C)CON=O`: the Potency result in [1], in [8], in experiment [4], in experiment [5] and in experiment [6] was “inactive” throughout. The compound was called inactive in experiment [7].

Take `CCN(CC)C(=O)C(C)Oc1cccc2ccccc12` (stereo not drawn): the Potency entry in experiment [1], in experiment [3], in experiment [4], in experiment [5] and in [6] was “inactive” in each case. Moreover, the outcome in [7] was inactive.

`CCOS(=O)(=O)OCC`: the Potency entry in experiment [1], in [8], in experiment [4], in experiment [5] and in [6] was “inactive” throughout. Also, the result in [7] was inactive.

`[CH3][Sn]([Cl])([Cl])[Cl]`: the Potency result in experiment [1], in [8], in experiment [3], in experiment [4], in [5] and in experiment [6] was “inactive” each time. In experiment [7], the compound was called inactive.

Take `O=NN(c1ccccc1)c1ccccc1`: the Potency entry in [1], in experiment [8], in experiment [4], in [5] and in experiment [6] was “inactive” in each case. The compound was classed as inactive in experiment [7].

For the compound `CCCCOC(=O)COC(=O)c1ccccc1C(=O)OCCCC`, the Potency result in experiment [1], in experiment [8], in [4], in experiment [5] and in experiment [6] was “inactive” in each case. Further, the compound was called inactive in [7]. Further, the activity change, positive = activation in experiment [2] (at 92.4 µM (top of the series)) is 4.38% (inactive) and 0.695% (inactive).

`CC(C)(c1ccccc1)c1ccc(O)cc1`: the Potency in [8] was 112 µM (active) and 101 µM (active); in experiment [4] it was 27.5 µM (active). Also, the Potency entry in experiment [5] and in [6] was “inactive” each time.

Take `COC(=O)Nc1nc2ccccc2[nH]1`: the Potency entry in [1], in [8], in [3], in [5] and in experiment [6] was “inactive” throughout. In addition, the compound was classed as inactive in experiment [7].

Regarding `CC(C)(c1ccc(OCC2CO2)cc1)c1ccc(OCC2CO2)cc1` (stereo not drawn), the Potency entry in [9], in experiment [8], in [3], in experiment [4], in experiment [5] and in experiment [6] was “inactive” throughout. In addition, the result in experiment [7] was inactive. The activity change, positive = activation in [2] (at 92.4 µM (top of the series)) is -61.1% (inactive) and -21.3% (inactive).

Consider `CS(=O)(=O)NC(=O)c1cc(Oc2ccc(C(F)(F)F)cc2Cl)ccc1[N+](=O)[O-]`, for which the Potency result in experiment [1], in [8], in experiment [4], in experiment [5] and in [6] was “inactive” each time. Further, in experiment [7], the compound was classed as inactive.

Turning to `CC(C)Nc1nc(Cl)nc(NC(C)C)n1`, the Potency entry in [1], in experiment [8], in experiment [3], in experiment [4], in experiment [5] and in experiment [6] was “inactive” each time. Moreover, the compound was called inactive in experiment [7]. In addition, the activity change, positive = activation in [2] (at 92.4 µM (top of the series)) was 1.71% (inactive) and -9.11% (inactive).

In the case of `Clc1ccc(C(Cl)(Cl)Cl)cc1`, the Potency result in experiment [1], in experiment [8], in experiment [4], in experiment [5] and in experiment [6] was “inactive” in each case. The outcome in experiment [7] was inactive. Besides, the activity change, positive = activation in experiment [2] (at 92.4 µM (top of the series)) is -5.48% (inactive) and 0.497% (inactive).

On to `Cc1cc(Cl)ccc1N=CN(C)C`, for which the Potency entry in experiment [1], in experiment [8], in experiment [4], in experiment [5] and in experiment [6] was “inactive” throughout. Moreover, in [7], the compound was classed as inactive. In [2] (at 92.4 µM (top of the series)), the activity change, positive = activation was -6.81% (inactive) and 2.85% (inactive).

For the compound `CC[n+]1c(-c2ccccc2)c2cc(N)ccc2c2ccc(N)cc21`, the Potency in [1] was 21.8 µM (active) and inactive; in experiment [4], 4.34 µM (active) and 5.35 µM (active). Moreover, the Potency result in [8], in [5] and in experiment [6] was “inactive” in each case.

With `CCOP(=S)(OCC)SCSC(C)(C)C`, the Potency result in experiment [1], in experiment [8], in experiment [3], in experiment [4], in experiment [5] and in experiment [6] was “inactive” in each case. The outcome in experiment [7] was inactive.

For the compound `O=C1C(Cl)=C(Cl)C(=O)c2ccccc21`, the Potency in experiment [1] was 7.79 µM (active); in [8] it was 22.6 µM (active) and 14.2 µM (active); in [4], 6.19 µM (active) and 7.76 µM (active); in [6] it was 34.8 µM (active) and 17.4 µM (active). Moreover, the activity change, positive = activation in experiment [2] (at 92.4 µM (top of the series)) is -82.7% (inactive) and -46.9% (inactive). Further, the Potency entry in [5] is “inactive”.

Regarding `NC(=O)CN1CCCC1=O`, the Potency entry in experiment [1], in experiment [8], in experiment [3], in experiment [4], in experiment [5] and in experiment [6] was “inactive” each time. Besides, the figures for the activity change, positive = activation in experiment [2] (at 42.5 µM (top of the series)) and in [2] (at 92.4 µM (top of the series)) were 2.36% (inactive) and 6.19% (inactive), respectively.

On to `C[C@]12CCC(=O)C=C1CC[C@@H]1[C@@H]2CC[C@@]2(C)[C@H]1CC[C@]2(C)O`, for which the Potency entry in [1], in experiment [3] and in experiment [6] was “inactive” each time. The call in experiment [7] was inactive. The Potency in experiment [8] was 71.9 µM (active) and inactive; in experiment [4] it was 22.1 µM (active); in experiment [5], 44 µM (active) and inactive.
